This is a sample that favours compounds with a hit; in the whole collection about 3.5% have one here.
UHRF1 binding: human UHRF1 methylated DNA binding inhibitors; inhibition, % at 4.4 µM; UHRF1 binding to methylated oligo, TR-FRET; 370,000 tested, 0.75% active; in the data active = inhibition above about 21%;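 note: UHRF1 SRA domain binding a hemimethylated CpG hairpin DNA probe; 0% = median of test compound wells and 100% = reference inhibitor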
LEDGF integ inh: blocks HIV-1 LEDGF/p75-dependent DNA integration; TR-FRET IN-LEDGF/p75 DNA integration, Eu/Cy5; inhibition, % at 3.7 µM; 370,000 tested, 0.64% active;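 active = inhibition above the screen-wide mean plus 3 SD, cut at about 13% in these data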;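 note: signal is the Cy5 over europium emission ratio at 671 and 618 nm; 0% = plate median of compound wells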
PG9 binder: binds the HIV-1 gp120 antibody PG9. TR-FRET gp120-PG9 antibody binding. inhibition, % at 6.7 µM. 360,000 tested, 0.43% active. AID 624416; in the data active = inhibition above about 8.5%
rCAG RNA binder: molecules binding r(CAG) RNA repeats; 370,000 tested, 1.3% active; inhibition, % at 3 µM; r(CAG) RNA repeat, TO-PRO-1 dye displacement fluorescence;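 active = inhibition above the plate cutoff, the mean of all test compounds on that plate plus 3 SD, cut at about 35% in these data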;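 note: 0% = DMSO alone and 100% = 100 µM mitoxantrone as full dye displacement; higher means more dye released from RNA so lower well fluorescence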
MBD2 inh: blocks human MBD2 binding to methylated DNA. TR-FRET, MBD2 binding to methylated oligonucleotide. inhibition, % at 4.4 µM. 370,000 tested, 0.31% active. AID 686964; in the data active = inhibition above about 13%
DNMT1 block: DNMT1 (human) enzyme inhibition; DNMT1 molecular beacon, Hinp1I cleavage, fluorescence; 360,000 tested, 0.83% active; inhibition (reported as % activation of signal), % at 10 µM; AID 588458; P26358; in the data active = inhibition above about 50%
Target sequence (P26358 504-1616 limits assumed): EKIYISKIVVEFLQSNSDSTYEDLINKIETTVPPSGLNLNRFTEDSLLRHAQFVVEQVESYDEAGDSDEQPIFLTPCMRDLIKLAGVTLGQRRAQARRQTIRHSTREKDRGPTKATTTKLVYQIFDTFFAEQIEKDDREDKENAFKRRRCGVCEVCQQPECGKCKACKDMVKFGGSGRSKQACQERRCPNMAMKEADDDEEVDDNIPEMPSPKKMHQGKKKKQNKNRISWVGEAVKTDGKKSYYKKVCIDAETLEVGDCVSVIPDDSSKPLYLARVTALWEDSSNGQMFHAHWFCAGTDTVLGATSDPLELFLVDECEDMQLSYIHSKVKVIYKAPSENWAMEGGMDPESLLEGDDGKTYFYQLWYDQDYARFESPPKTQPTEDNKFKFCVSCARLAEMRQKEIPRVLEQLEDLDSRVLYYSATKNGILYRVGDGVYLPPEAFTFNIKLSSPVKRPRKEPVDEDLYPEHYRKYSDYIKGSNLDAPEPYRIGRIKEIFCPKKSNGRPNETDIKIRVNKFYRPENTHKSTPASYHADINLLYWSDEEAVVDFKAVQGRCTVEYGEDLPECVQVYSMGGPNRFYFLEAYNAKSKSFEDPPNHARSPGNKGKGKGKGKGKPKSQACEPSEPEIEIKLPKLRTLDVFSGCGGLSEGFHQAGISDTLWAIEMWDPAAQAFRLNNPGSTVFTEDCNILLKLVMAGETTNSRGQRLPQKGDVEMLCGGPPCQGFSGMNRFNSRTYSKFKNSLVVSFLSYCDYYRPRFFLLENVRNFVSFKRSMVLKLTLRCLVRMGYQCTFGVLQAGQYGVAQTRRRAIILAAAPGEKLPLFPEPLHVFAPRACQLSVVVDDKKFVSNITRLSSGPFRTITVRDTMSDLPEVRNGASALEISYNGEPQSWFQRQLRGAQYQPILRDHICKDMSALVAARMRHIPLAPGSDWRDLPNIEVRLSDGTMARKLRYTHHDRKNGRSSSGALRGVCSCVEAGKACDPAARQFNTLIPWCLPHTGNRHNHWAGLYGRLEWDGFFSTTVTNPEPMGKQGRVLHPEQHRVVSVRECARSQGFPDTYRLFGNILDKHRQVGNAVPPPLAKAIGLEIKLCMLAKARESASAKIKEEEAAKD
PG9 binder conf: PG9 antibody binding, confirmed | shares compounds with PG9 binder | inhibition, % at 6.7 µM | AID 651571 | TR-FRET PG9 antibody binding, biochemical | 1,500 tested, 90% active; in the data active = inhibition above about 9%
PGV04 Ab binding: PGV04 control antibody binding, counter-screen | shares compounds with PG9 binder | TR-FRET PGV04 antibody-gp120 binding, biochemical | inhibition, % at 6.7 µM | 1,500 tested, 95% active | AID 651604; in the data active = inhibition above about 9.5%
Starred values were filed as active, the others as inactive; x = not tested or not shown.

SMILES	UHRF1 binding	LEDGF integ inh	PG9 binder	rCAG RNA binder	MBD2 inh	DNMT1 block	PG9 binder conf	PGV04 Ab binding
Cn1c(=O)oc2cc(S(=O)(=O)Nc3ccccc3)ccc21	5.4	4.1	-2.9	6.4	4.2	0.8	x	x
C=CCn1c(=S)[nH]c2scc(-c3cccs3)c2c1=O	-3.9	-2.3	9.3*	6.7	-1.2	1.2	9.8*	10.3*
O=C1C2C3c4ccccc4C(c4ccccc43)C2C(=O)N1c1cccc2cccnc12 (stereo unspecified)	-3.3	-0.1	10.0*	-2.5	-1.9	-3.7	4.9	7.1
C=CCN1[C@H](CC(C)C)COc2cc(N3CCCC3)ccc2S1(=O)=O	-0.7	-1.7	x	2.9	-2.5	x	x	x
O=C(O)Cc1ccc2sc(-c3ccccc3)nc2c1	0.5	-0.1	9.0*	5.7	1.3	-2.2	11.2*	16.9*
Cc1ccc2cc(CN(C(=O)c3cccs3)c3ccccc3)c(=O)[nH]c2c1	-2.0	-0.1	14.2*	0.4	0.5	4.8	20.9*	33.3*
COc1ccc(C(=O)COC(=O)c2cc(=O)[nH]c3ccccc23)c(OC)c1	1.4	-3.6	46.1*	6.6	-3.8	0.4	50.2*	77.8*
Cc1onc(-c2c(F)cccc2Cl)c1C(=O)Nc1nnc(C(F)(F)F)s1	-0.6	0.2	24.4*	16.1	-2.4	1.6	29.5*	41.8*
O=C(NN=Cc1ccccc1O)c1cccc([N+](=O)[O-])c1	-1.4	-6.0	-0.7	8.4	0.8	36.2	x	x
O=C(c1ccc(C#Cc2ccccc2)cc1)N1CCC(O)CC1	-3.7	2.1	x	-0.8	1.7	x	x	x
O=C(NCc1cccc(Br)c1)c1cc(-c2ccccc2)nn1CC1CC(c2cccc([N+](=O)[O-])c2)=NO1 (stereo unspecified)	-3.0	-2.2	-0.1	3.1	2.6	-0.4	x	x
COc1ccc(C(C(=O)NC2CCCC2)N2CCc3ccccc32)cc1 (stereo unspecified)	-3.2	1.8	11.7*	7.8	-1.6	3.1	24.6*	33.8*
COc1ccc(CC(=O)N/N=C(\C)CC(=O)Nc2ccc(N(C)C)cc2)cc1	-7.3	1.8	-4.4	6.2	-7.2	-2.8	x	x
CCOc1ccc(/C(O)=C2\C(=O)C(=O)N(c3ccccn3)C2c2ccccc2F)c(C)c1 (stereo unspecified)	-0.1	0.3	9.6*	9.5	0.5	5.0	22.2*	31.9*
CN(C)S(=O)(=O)c1ccc(N2CCCC2)c(C(=O)NCc2cccc(C(F)(F)F)c2)c1	3.2	-3.6	12.2*	-2.5	0.9	-4.7	17.1*	25.0*
CCCCNc1nc2c(S(=O)(=O)c3ccccc3)nnn2c2ccccc12	5.2	0.2	29.4*	1.7	6.7	15.4	58.0*	74.7*
Cc1cc(C)nc(N2CCC(C(=O)N(C)CCc3ccccc3)CC2)n1	4.0	-6.1	x	-2.8	8.1	x	x	x
O=c1c(Br)c(Br)cnn1-c1ccccc1	-0.2	0.0	12.7*	2.2	-1.2	13.9	18.5*	27.7*
O=C1NN(c2ccccc2)C(=O)C1=Cc1ccccc1O	-0.7	0.8	-3.2	4.7	4.4	9.4	x	x
CCC1(CC)Cc2ccccc2-c2nc(NN)[nH]c(=O)c21	-1.3	-3.5	0.1	5.3	0.6	-1.7	x	x
COC(=O)[C@]12C[C@H](CC(=O)NCCCCc3ccccc3)C(=O)N(Cc3ccc(Cl)cc3Cl)C1=C[C@H](C(C)(C)C)O[C@@H]2C	0.8	-0.9	x	2.8	-3.2	x	x	x
CC(=O)NC(CSc1cc(C)nc2ccc(Br)cc12)C(=O)O (stereo unspecified)	-0.9	1.6	20.7*	3.5	1.2	-2.9	34.5*	49.7*
CC(C)C[C@@H]1NC(=O)[C@H]2C[C@@]3(C)c4ccccc4N[C@H]3N2C1=O	1.6	-3.2	x	3.5	3.9	x	x	x
CCc1ncc(CN2CCC(C(=O)Nc3cccc(-c4cscn4)c3)CC2)cn1	-1.7	-1.6	0.4	-5.2	4.0	-1.3	x	x
COc1cc(NCCCCCCCN)c2ncccc2c1	x	x	x	x	x	40.3	x	x
SMILES	UHRF1 binding	LEDGF integ inh	PG9 binder	rCAG RNA binder	MBD2 inh	DNMT1 block	PG9 binder conf	PGV04 Ab binding
Cc1sc2nc(SCC(=O)NCc3ccco3)[nH]c(=O)c2c1C	-0.3	-1.8	28.4*	6.9	1.2	1.4	28.9*	42.2*
COC(=O)[C@]12C[C@H](CC(=O)N3CCSCC3)C(=O)N(Cc3ccco3)C1=C[C@H](C(C)C)O[C@@H]2C1CC1	-1.6	0.5	x	4.0	2.3	x	x	x
COc1ccc(NC(=O)C2c3ccccc3OCC(=O)N2Cc2ccco2)cc1 (stereo unspecified)	-0.5	0.5	0.0	0.7	-4.6	x	x	x
Cc1ccccc1S(=O)(=O)N1CCCc2nc(-c3ccccc3)ccc21	-3.9	0.0	0.4	-0.3	1.9	x	x	x
CC(C)(C)Cc1nnc(NS(=O)(=O)c2ccccc2)s1	0.8	-1.7	9.0*	9.2	5.1	2.0	11.2*	17.2*
CCCCc1nc(C(N)=O)c2[nH]c(=O)n(-c3ccc(OCC)cc3)c2n1	x	x	x	x	x	-0.1	x	x
CCc1ccc(CNC(=O)c2ccc(OC3CCN(C(=O)COC)CC3)cc2)nc1	1.5	-1.1	-0.8	-9.7	2.2	-0.5	x	x
O=C(Cc1ccccc1)Nc1nc(=O)c2ccccc2s1	0.8	-0.4	67.6*	7.5	-5.4	1.0	71.7*	77.9*
Cc1cccc(NC(=O)CSc2cccc[n+]2[O-])c1C	-2.6	2.8	16.1*	1.0	0.4	14.9	9.3*	11.2*
CCOC(=O)c1ccccc1NC(=O)Cn1c(=O)n(Cc2ccccc2)c(=O)c2c(C)c(C)sc21	4.4	-1.6	11.8*	0.4	1.1	-2.8	4.7	6.6
COc1cc(NC(=O)Cn2cnc(C(=O)Nc3ccc(C)c(C)c3)n2)cc(OC)c1OC	-0.7	2.4	-0.7	1.9	0.5	-0.3	x	x
Cc1cc(NC(=O)CSc2cc(C)c3ccccc3n2)no1	1.5	-1.0	13.2*	2.0	1.0	1.9	15.9*	42.2*
FC(F)(F)c1nc(=S)c2ccccc2[nH]1	1.7	-4.9	17.3*	2.2	-1.1	-4.4	10.7*	9.9*

Compound activity: PubChem, several laboratories
